Assay outcomes from PubChem BioAssay.
Rows were chosen to be rich in hits. Some 6.2% of all compounds tested hit in one or more screens of this group.
HT1080-NT tox: kills 2HG-producing HT-1080-NT fibrosarcoma cells | HT-1080-NT fibrosarcoma viability, CellTiter-Glo ATP luminescence, 48 h | Potency, µM (titrated, usually from 46.1 µM), most hits filed as cytotoxic | 360,000 tested, 1.6% active | AID 686970;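 also: NT is the 2HG producing partner of a matched IDH1 knockdown line; nearly all actives have a fitted effect of over 55% in size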
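Fibrosarcoma NT cells, 750 per well in 5% FBS RPMI, were exposed to compound for 48 hours. Viability: CellTiter-Glo luminescence.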
ATXN2 expr inh: ATXN2 expression inhibition | 360,000 tested, 0.72% active | AID 1745845 | Potency, µM (series often up to 57 µM), usual class: inhibitors | HEK-293 ATXN2-luciferase reporter, luminescence, 24 h; also: nearly all actives have a fitted effect of over 55% in size
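ATXN2-luciferase reporter cells (luciferase flanked by upstream and downstream ATXN2 gene portions) were treated 24 h at 37 °C with compounds at up to 57 uM. SteadyGlo luminescence gave expression; GF-AFC fluorescence gave viability.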
HT1080 IDH1KD tx: HT-1080 IDH1 knockdown cell toxicity (counter line) | HT-1080 IDH1 knockdown viability, ATP luminescence, 48 h | Potency, µM (doses to about 46.1 µM), hits mostly cytotoxic | 360,000 tested, 2% active
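After a 2 h attachment period, IDH1KD HT-1080 cells took pin-transferred compound for 48 h at 37 °C; ATP-based luminescence after 10 min room-temperature reagent incubation reported viability.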
KB-3-1 tox: KB-3-1 parental cell cytotoxicity | 400,000 tested, 1.4% active | AID 1347075 | KB-3-1 viability, CellTiter-Glo ATP luminescence, 72 h | Potency, µM (doses to about 46.1 µM), most hits filed as cytotoxic; also: nearly all actives have a fitted effect of over 60% in size
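Screening of KB-3-1 cells (DMEM, 10% FBS, phenol-red free) ran from lowest to highest compound concentration; after 72 h at 37 °C viability was read luminescently and curves fitted.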
S2 tox: reduces viability in counter-screen for ATXN expression inhibitors; S2 cells (HEK-293 line with an ATXN2-luciferase reporter) viability, CellTiter-Fluor protease fluorescence, 24 h; 400,000 tested, 0.49% active; Potency, µM (highest dose often 56.7 µM), usual class: cytotoxic; also: nearly all actives have a fitted effect of over 40% in size
KB-V1 MDR tox: KB-V1 MDR subline cytotoxicity. KB-V1 MDR cells viability, CellTiter-Glo, 72 h. 400,000 tested, 3.4% active. Potency, µM (highest dose often 46.1 µM), usual class: cytotoxic. AID 1347076; also: nearly all actives have a fitted effect of over 60% in size
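KB-V1, DMEM (no phenol red) + 10% FBS; cpd pin-transferred, titration series; 72 h, 37 degrees C; CellTiter-Glo, luminescence. Data normalized, curve-fit.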
Hits are given with their value; . = inactive; ? = inconclusive; / = no result shown; ! = not confirmed by another sample; [ ] = dose if it differs, or a comment. Calls follow the shape of the dose curve; as a rule, active = well fitted curve in the direction sought with a large enough effect; inconclusive = small, poorly fitted or top-dose-only effect, or another doubt; inactive = no such curve, though single readings can be large; an effect the other way counts as inactive or inconclusive.

SMILES	HT1080-NT tox	ATXN2 expr inh	HT1080 IDH1KD tx	KB-3-1 tox	S2 tox	KB-V1 MDR tox
Cc1ccc(S(=O)(=O)NCCCNS(=O)(=O)c2ccc(C)cc2)cc1	.	.	.	.	?	15µM
N#CC(c1nc2ccccc2nc1N1CCCC1)S(=O)(=O)c1ccccc1 (centres undefined)	.	.	.	?	?	21µM
CC(=O)c1ccc(Nc2nc(C(N)Cc3ccc(Cl)cc3)cs2)cc1 (centres undefined)	23.1µM	?	?	?	?	.
Cc1ccc(NC2=C/C(=N\S(=O)(=O)c3cccs3)c3ccccc3C2=O)c(C)c1	7.3µM	?	6.5µM	6.5µM	8.9µM	5.2µM
Cc1ccc(N2C(=O)c3cccc4c(N5CCN(C)CC5)ccc(c34)C2=O)c2cccnc12	?	.	11µM	.	/	.
Cn1c(=O)c(NCCc2ccccc2)c2c3c(cccc31)C(=O)c1ccccc1-2	.	.	.	.	/	.
CC(NC(=O)c1cccc(Cn2cc([N+](=O)[O-])cn2)c1)c1ccc(C(C)(C)C)cc1 (centres undefined)	.	.	?	.	.	21µM
c1ccc(CCNc2cc(-c3ccc4ccccc4c3)nc3ccnn23)nc1	.	.	.	.	.	.
COc1cccc(C2c3cc4c(cc3OC(NNC(N)=O)C2C)OCO4)c1O (centres undefined)	4.6µM	.	6.5µM	1.5µM	?	4.6µM
Cc1ccc(N2C(=O)c3cccc4c([N+](=O)[O-])ccc(c34)C2=O)c2cccnc12	?	/	?	0.065µM	.	?
O=c1[nH]c(CSc2ccccn2)nc2c1cnn2-c1ccccc1	.	.	.	.	.	20.6µM
Cc1cc2cc(CCNC(=O)c3ccc(S(=O)(=O)N4CCCC4)cc3)c(=O)[nH]c2cc1C	.	.	.	/	.	/
CC(=O)/C(=N/Nc1ccccc1)Sc1nnc(CCc2ccccc2)n1-c1ccccc1	.	.[11.3 µM]	.	.	.	23µM
CCOC(=O)C1CCCN(c2ncnc3c2cnn3-c2ccc(Cl)cc2)C1 (centres undefined)	.	?	?	.	.	13µM
CCCCCc1ccc(-c2cn(Cc3ccc(C(=O)c4ccccc4)cc3)nn2)cc1	.	.	.	7.31µM!	.	7.31µM!
Cc1cc(=O)oc2cc(O)cc(O)c12	.	.	1.6µM	?	?	.
CN(C)CCNC(=O)c1cccc(-c2cnc3c(NC=O)cc(-c4ccc(S(C)(=O)=O)cc4)cn23)c1	.	.	.	.	.	.
O=C(CCc1ccco1)CCc1ccco1	.	.	.	.	.	.
FC(F)(F)c1cnc(N2CCN(C(=S)NCc3ccccc3)CC2)c(Cl)c1	.	?	?	?	.	.
C=CCc1ccc(OCC(O)CN2CCN(Cc3ccc(Cl)cc3)CC2)c(OC)c1 (centres undefined)	21µM	.	21µM	23µM	?	?
Cc1ccc(/C=N/Nc2ccnc3cc(Cl)ccc23)c(C)c1	?	35µM	?	?	?	.
CCN(CC)CCCN=C1N[C@@H](c2cccc(C(F)(F)F)c2)C(C(=O)OC)=C(C)N1CC	?	?	?	?	22.4µM	.
Cc1ccc(NC(=O)c2nc(S(C)(=O)=O)ncc2N(Cc2ccc(C(C)(C)C)cc2)Cc2ccco2)cc1C	/	.	/	.	.	.
c1c2c(cc3sc(N4CCOCC4)nc13)OCCO2	.	6.3µM	?	?	.	21µM
Cc1ccc(NC(=O)CSc2nnc(-c3ccco3)c(-c3ccco3)n2)cc1	7.3µM	.	5.2µM	5.8µM	.	5.2µM
SMILES	HT1080-NT tox	ATXN2 expr inh	HT1080 IDH1KD tx	KB-3-1 tox	S2 tox	KB-V1 MDR tox
COc1cc2c(cc1NC(=O)COc1ccc(Cl)cc1Br)oc1ccccc12	/	.	/	.	.	?
Cc1cc(NC(=O)Nc2nc3c(s2)CCCCCC3)ccc1Br	/	.	/	.	.	.
CO/N=C/C(=N\Nc1ccc(OC)cc1)C(=O)c1ccc(F)cc1	.	.	?	.	?	.
COc1ccc(-c2cccc3c2OC(CNC(=O)c2ccc4c(c2)OCO4)C3)nn1 (centres undefined)	/	/	/	/	.	/
COCCn1c(SCc2csc(-c3ccccc3)n2)nc2ccccc21	?	.	.	16µM	.	8.2µM
CCc1cc(-c2n[nH]c(=S)n2CC)cs1	.	.	.	?	?	?
COc1ccc(Nc2ccc(S(=O)(=O)N3CCCCC3)cc2[N+](=O)[O-])cc1OC	.	.	.	?	?	.
N#CCC1c2ccccc2CCN1C(=O)Nc1ccc(Cl)cc1 (centres undefined)	.	.	.	.	.	.
Cc1ccc(Cl)cc1NC(=O)c1sc2nc(-c3ccccc3)cn2c1C	/	.	/	.	.	.
CC1CCc2c(sc(NC(=O)c3ccco3)c2C(=O)O)C1 (centres undefined)	?	.	.	?	.	?
COc1cc2c(cc1OC)C(COc1cc(C)cc(C)c1)N(C(=O)C(C)(C)C)CC2 (centres undefined)	/	.	/	.	.	.
COC(=O)[C@@H]1C[C@]2(OC(=O)c3ccccc3)C=CC(=O)C[C@@H]2N1C(=O)OCc1ccccc1	?	14.1µM	?	?	/	.
COc1ccccc1C(=O)NCC(=O)N1CCN(C/C=C/c2ccccc2)CC1	.	.	.	.	.	8.2µM
O=C(NCCCN1CCN(c2cccc(Cl)c2)CC1)c1cnn(-c2ccc(F)cc2)c1-n1cccc1	/	35µM	/	?	?	?
COc1ccc(/C(N)=N/OC(=O)Cc2ccc(OC)c(OC)c2)cc1	?	.	.	?	.	8.2µM
Cc1cc(N2CCC(C(=O)Nc3ccccc3Cl)CC2)n2nc(C)c(-c3ccc(Cl)cc3)c2n1	/	.	/	.	.	?
Cn1cccc1/C=C1\SC(=Nc2ccc(O)cc2)NC1=O	0.52µM	/	0.73µM	0.29µM	?	.
CC1CCN(C(=O)Cn2c(-c3cccs3)cc3cc(Cl)ccc32)CC1	/	.	/	.	.	.
Cc1cccc(CSc2nc(N)c(C#N)c(-c3cccs3)c2C#N)c1	.	/	.	?	/	11µM
CC(NC(=O)CN(C)CC(=O)Nc1cccc(F)c1)c1ccccc1 (centres undefined)	.	.	.	.	.	18.4µM
COCCCNC(=O)c1c[nH]c2ccc(S(=O)(=O)N3CCc4ccccc43)cc2c1=O	?	.	?	?	.	.
CSc1ccccc1NC(=O)CSCc1ccc(Br)cc1	.	.	.	.	.	21µM
COc1ccc(S(=O)(=O)N2CCN(Cc3cccc(Cl)c3)CC2)cc1	.	.	.	.	.	.
Cc1nn(C(C)C(=O)NC2CCCCC2)c(=O)c2c1sc1ccccc12 (centres undefined)	/	.	/	.	.	.
